KDM5B inhibitor: Primary screen for KDM5B Histone Demethylases FDH-coupled qHTS | Lysine-specific demethylase 5B (Homo sapiens), Q9UGL1 | KDM5B demethylase, FDH-coupled NADH fluorescence (FDH is formaldehyde dehydrogenase) | Potency, µM (doses to about 57.7 µM), most hits filed as inhibitors | 220,000 tested, 2.6% active | AID 1347165, 2019; active = well fitted inhibition curve with a large enough effect; also: nearly all actives have a fitted effect of over 70% in size
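Compound dilutions met 200 nM (final) KDM5BΔAP for 10 min at room temperature before substrate addition. The substrate mix held 12.5 µM H3K4me3 with cofactors 25 µM α-ketoglutarate and 50 µM Fe²⁺. NADH signal gain over 30 min defined activity.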
Hits are given with their value; i = inactive. Only a selection was taken, and hits are over-represented in it overall.

SMILES	KDM5B inhibitor
COc1ccc(-c2ccnc(-c3nnc(C)n3CCN(C)C)c2)cc1OC	28µM
CN1CCN(Cc2ccc(-c3cnc4c(OCc5ccccc5)nccn34)cc2)CC1	32µM
O=C1NC(=NC2CCCC2)C2(CCN(Cc3ccsc3)CC2)N1c1cc(F)cc(F)c1	i
O=C(NCc1cccc(Cl)c1)c1oc(=O)c2ccccc2c1-c1ccccc1	i
CCOC(=O)c1ccc(Oc2coc3cc(OC(=O)c4cccs4)ccc3c2=O)cc1	i
O=C(N[C@H]1CO[C@H]2[C@@H]1OC[C@@H]2Nc1nccc(-c2ccc(-c3ccccc3)cc2)n1)C1CC1	i
CC(C)(C)C(=O)N1CCCN(Cc2ccc3c(c2)OCO3)c2ccccc21	i
Cc1c(F)cc(C(N)=O)cc1NS(=O)(=O)c1ccc(C(F)(F)F)cc1	i
Cc1ccc(-c2cccc(C=O)c2)cc1Cl	i
O=S(=O)(Cc1ccccc1F)N1CCCC(CN2CCOCC2)CC1 (stereo unspecified)	i
CCN1CCC2(CC1)N=C(SCC(=O)Nc1cc(F)ccc1F)C(c1ccc(F)cc1)=N2	i
Nc1ncc(C(=O)N[C@@H]2CC[C@@H](N)C2)c(-c2ccccc2)n1	22µM
CCc1ccc(NC(=O)Cn2c(N(C)Cc3ccccc3)nc(C)cc2=O)cc1	i
CN(C)S(=O)(=O)c1cccc(Nc2nc(CN3CCOCC3)nc3sc4c(c23)CCCC4)c1	i
Cc1cc(C[C@@H]2COC[C@@H]2NC(=O)CCCn2cncn2)on1	i
O=C(c1cccc2nccnc12)N1CCOC(C(F)(F)F)C1 (stereo unspecified)	i
NCc1cccc(-c2cccc(C(F)(F)F)c2)c1	i
CN1CCOC(CNCc2cnc(C(C)(C)C)s2)C1 (stereo unspecified)	i
CCN(CC)c1nc2ccccc2nc1C(=O)Nc1ccc(OC)c(OC)c1	i
Cc1oc(-c2ccccc2)nc1CC(=O)NCC1CCCO1 (stereo unspecified)	i
O=C(O)c1cc(F)ccc1-c1ccccc1	i
COCC(=O)Nc1ccc(-c2noc([C@@H]3CCCN3Cc3cc4ccccc4o3)n2)cn1	32µM
COc1ccc(C(=O)Nc2ccc(-c3noc([C@@H]4CCCN4CC4CCCCC4)n3)cn2)cc1	32µM
Cc1ccc(-c2ccc(OCC(=O)Nc3ccc(C(=O)N(C)C)cc3)cc2)cc1	i
CC(C)CCN1CCC2(CC1)COc1ccccc1C(=O)N2	i
SMILES	KDM5B inhibitor
Cc1cccc(CN2CCc3nc(C(=O)NCc4ccccc4)oc3CC2)c1	i
O=C1NC2(CCN(Cc3ccccc3)C2)COc2ccccc21 (stereo unspecified)	39.8µM
Cc1ccc(CN2CCC3(CC2)NC(=O)c2ccccc2O3)cc1	i
COc1ccc(-c2nnc3ccc(Nc4cccc(OC)c4)nn23)nc1	i
COc1cc(CNC(=O)N2CCN(Cc3ccc(Br)s3)CC2)cc(OC)c1OC	i
Cc1nc2n(n1)C(C(=O)Nc1ccc(C(C)C)cc1)CC(=O)N2 (stereo unspecified)	i
CCCCn1cnc2c1c(=O)n(CC(=O)Nc1ccc(F)c(Cl)c1)c(=O)n2CC(C)C	i
CCCNC(=O)Cc1csc2nc(C)c(-c3cc(C)n(-c4ccc(C)cc4)n3)c(=O)n12	28.2µM
CC(C)c1noc(-c2ccc(OCC(=O)NCc3cc(F)cc(F)c3)cc2)n1	i
CCCN(CCC)C(=O)c1cc2sc3ccccc3c2s1	i
COc1ccc(OC)c(NC(=O)Cn2c(N3CCc4ccccc4C3)nc(C)cc2=O)c1	28µM
Brc1ccccc1-c1nc(-c2ccncc2)no1	i
COc1ccc(NC(=O)N2CC[C@@H](CC(=O)O)[C@@H](CC3=NCCc4cc(OC)c(OC)cc43)C2)cc1	35µM
CN(C)S(=O)(=O)c1ccc(NC(=O)COc2ncnc3ccc(Br)cc23)cc1	i
Cc1cn2nc(C(=O)Nc3ccc(C)c(F)c3)cc2c(N(C)Cc2ccccc2)n1	i
O=C(NCc1nnc2ccc(-c3ccccc3)nn12)c1ccc(F)c(F)c1	28µM
O=S(=O)(NCc1ccccc1)NCc1noc(C2CCCO2)n1 (stereo unspecified)	i
O=C(NC1CCCCC1)c1ccc(N2CC3CC(C2)[C@H]2CCCC(=O)N2C3)nc1 (stereo partly specified)	i
Cc1cccc(NC(=O)COC(=O)CCc2nc3ccccc3s2)c1C	i
Cc1ccc(C2CC(c3ccc4c(c3)OCO4)=NN2C(=O)CCC(=O)O)cc1 (stereo unspecified)	i
Cc1ccn2cc(CNC(=O)c3cccc(C(F)(F)F)c3)nc2c1	i
CC(Sc1ncnc2nc[nH]c12)C(=O)NCCc1ccc(Cl)cc1Cl (stereo unspecified)	i
Cc1cc2n(CC(O)COc3ccc(Cl)cc3)c(=O)c3ccccc3n2n1 (stereo unspecified)	i
CCOC(=O)CSc1nc2c(c(=O)[nH]c(=O)n2C)n1Cc1ccc(Cl)cc1	i
CN(CC(=O)Nc1cccc(F)c1)CC(=O)N(C)C1(C#N)CCCCC1	i
SMILES	KDM5B inhibitor
CC(OC(=O)c1cc(=O)c2cc(Cl)ccc2o1)C(=O)NC1CC1 (stereo unspecified)	i
CCCCc1nc2ccccc2n1CC(O)c1ccc(F)cc1 (stereo unspecified)	i
CNC(=O)c1cccc(-c2cnc3[nH]cc(CC(=O)N(C)C)c3c2)c1	i
COc1ccc(-c2ccnc(N[C@H]3CO[C@H]4[C@@H]3OC[C@H]4OCC(N)=O)n2)cc1	32µM
Cc1ccc2nc(C)c(C(=O)NCc3cccnc3OC(C)C)cc2c1	i
CC(C)c1ccc(OCC(=O)c2ccc3c(c2)N(CCCC(=O)N2CCOCC2)C(=O)CO3)cc1	i
CC(CCc1ccccc1)NC(=S)NC1CC2CCC1C2 (stereo unspecified)	i
N#Cc1cc2c(=O)n(CCc3n[nH]c4c3CCCC4)ccc2[nH]c1=O	32µM
O=C(c1ccnc(Cl)c1)N1CCC(c2nc3cc(C(F)(F)F)ccc3s2)CC1	i
O=C(O)CSCc1ccc(F)cc1	i
Cc1noc(-c2ccn3c(CNC(=O)COc4ccc(F)cc4)nnc3c2)n1	12.6µM
Cc1cc2nc(-c3cccc(NC(=O)COc4ccc([N+](=O)[O-])cc4)c3)oc2cc1C	i
CCOc1ccc2c(c1)cc(C(=O)N1CCCCC1)n2C	i
COc1ccccc1NC(=O)CSc1ccc2nnc(CCNC(=O)c3ccccc3)n2n1	i
CC(=O)N1CCN(c2cc(-c3noc([C@@H]4CCCN4Cc4ccccc4C)n3)ccn2)CC1	20µM
CCCCn1c(=O)n(CC(=O)Nc2cccc(Cl)c2)c(=O)c2c1ncn2CCC(C)C	i
Cn1nc(C(=O)Nc2ccc(-c3ccccc3)cc2)c2ccccc2c1=O	i
O=S(=O)(NCc1ccc(N2CCOCC2)nc1)c1cc(C(F)(F)F)cc(C(F)(F)F)c1	i
CCn1c(C)cc(C(=O)CSc2n[nH]c(C3CC3)n2)c1C	i
Cc1ccccc1-c1noc(Cn2cnc3c2c(=O)n(C)c(=O)n3C)n1	i
COc1ccc(NC(=O)CSc2nc3ccccc3n2CC(=O)N2CCCC(C)C2)cc1 (stereo unspecified)	i
Cn1nc(C(=O)N2CCc3sccc3C2)c2ccccc2c1=O	i
Cc1ccc(C(=O)N2CCC(N3CCCCCC3=O)CC2)cc1	35µM
CCCOC1CCCN(C(=O)c2cc(Cl)ccc2OC2CCN(C(C)=O)CC2)C1 (stereo unspecified)	i
CCOC(=O)CCCOc1cccn2c(=O)c(-c3cc(C)n(-c4cccc(C)c4)n3)c(C)nc12	28µM
